Compounds with a hit are over-represented: about 21% of the library has one in this group of screens.
HCV inhibitor: blocks hepatitis C virus; AID 651820; Potency, µM (doses to about 41.8 µM), for inactives: at the highest dose activity change, negative = inhibition, usual class: inhibitors; actives 3.4% (n = 340,000); Huh7.5.1 HCVcc-Cre infection, luciferase reporter, 44 h; note: potency is the fitted concentration of half-maximal effect; % is set by controls: 0 for no effect and ±100 for the full control effect
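HCVcc-Cre virus at an moi near 0.5 was added right after compound to cells cultured 4 h from seeding (1,000 cells/well). Luciferase activity was determined 44 h later, 15 min after substrate addition at RT.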
Shiga inhibitor: Shiga toxin inhibition | Vero cells, Shiga toxin protein synthesis inhibition reporter | inhibition, % at 38.7 µM | actives 9.2% (n = 290,000); in the data active = inhibition mostly above about 28%, no sharp cut-off; inactive = mostly below about 43%; note: 0% is about no effect
AMA1-RON2 inh: AMA1-RON2 (P. falciparum) interaction inhibition | Potency, µM (series often up to 58.2 µM), without a hit: at the highest dose activity change, negative = inhibition, hits mostly inhibitors | AlphaScreen AMA1-biotinylated RON2 peptide binding | actives 0.2% (n = 360,000) | AID 720542;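 note: potency is the fitted concentration of half-maximal effect; 0% = vehicle wells and -100% = peptide control; nearly all actives have a fitted effect of over 45% in size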
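AMA1 (3D7) with his tag at 25 nM final met compounds first, then biotinylated RON2 peptide at 25 nM; detection used donor plus acceptor beads, 10 µg/mL apiece, read by AlphaScreen after 30 min at room temperature.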
Cycloheximide cs: affects cycloheximide protein synthesis inhibition readout, counter-screen | cell reporter, cycloheximide protein synthesis inhibition counterscreen | max response, % | actives 12% (n = 300,000) | AID 2314; in the data active = max response mostly above about 13%, no sharp cut-off; inactive = mostly below about 14%; note: read at 38.3 µM for the half of the compounds with a filed dose; 0% is about no effect
Pf growth 96h: P. falciparum growth inhibition at 96 hour, primary screen for plastid delayed-death inhibitors. P. falciparum luciferase reporter growth, 96 h. Potency, µM (series often up to 28.7 µM), for inactives: at the top dose activity change, negative = inhibition, hits mostly inhibitors. actives 6.9% (n = 320,000); note: potency is the fitted concentration of half-maximal effect; % is set by controls: 0 for no effect and ±100 for the full control effect
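Cell-based qHTS: luciferase-tagged P. falciparum in erythrocytes (2% hematocrit, 0.05% parasitemia final) incubated with compounds for 96 hours, 37 C, 5% CO2; luciferase detection reagent then added and luminescence measured.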
Pf growth 48h: inhibits P. falciparum growth in the first generation, 48 h. P. falciparum luciferase growth in erythrocytes, 48 h. Potency, µM (highest dose often 28.7 µM), for the others: at the highest dose activity change, negative = inhibition, most hits filed as inhibitors. actives 5.9% (n = 310,000). AID 504832; note: potency is the fitted concentration of half-maximal effect; % is set by controls: 0 for no effect and ±100 for the full control effect
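Parasite viability was followed by luminescence of a genomically integrated firefly luciferase. Cultures held 0.1% parasitemia at 2% hematocrit (final), incubated under 5% CO2 at 37 C.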
The depositor's hits bear a star; ! = repeats disagree; [ ] = remark or other dose. Unless noted, calls come from the whole dose curve; as a rule, active = well fitted curve in the direction sought with a large enough effect; inconclusive = small, poorly fitted or top-dose-only effect, or another doubt; inactive = no such curve, though single readings can be large; an effect the other way counts as inactive or inconclusive.

`S=C(NCC1CCCO1)Nc1ccc(Nc2ccccc2)cc1` (stereo not drawn) gave HCV inhibitor inconclusive, Shiga inhibitor 13, AMA1-RON2 inh inconclusive, Cycloheximide cs 1, Pf growth 96h 12µM* and Pf growth 48h -8%.
`CCC(CC)C(=O)Nc1cccc(/C(C)=N\NC(=O)c2ccc(C)s2)c1` gave HCV inhibitor inconclusive, Shiga inhibitor 14, AMA1-RON2 inh 7%, Cycloheximide cs 14*, Pf growth 96h 7% and Pf growth 48h -22%.
CCc1ccc(NC(=O)c2cc(C)no2)cc1 was read as HCV inhibitor inconclusive, Shiga inhibitor 70*, AMA1-RON2 inh 2%, Cycloheximide cs 47*, Pf growth 96h 53% and Pf growth 48h 13%.
Screening Cc1ccc(C)c(Nc2nc(-c3cccnc3)cs2)c1 returned HCV inhibitor inconclusive, Shiga inhibitor 111*, AMA1-RON2 inh -1%, Cycloheximide cs 24*, Pf growth 96h 0% and Pf growth 48h inconclusive.
Cc1cccc(NC(=O)CCC2CCN(C(=O)c3ccc(C)s3)CC2)c1 was read as HCV inhibitor inconclusive, Shiga inhibitor 14, AMA1-RON2 inh 0%, Cycloheximide cs 22*, Pf growth 96h inconclusive and Pf growth 48h inconclusive.
CCN(CC)S(=O)(=O)c1ccc(C(=O)NCC(c2ccc(OC)cc2)N2CCOCC2)cc1 (stereo not drawn) was read as HCV inhibitor -4%, Shiga inhibitor -9, AMA1-RON2 inh -1%, Cycloheximide cs -4, Pf growth 96h inconclusive and Pf growth 48h inconclusive.
For COc1ccc(CCNC(=O)Cn2nc(C)c3c(C)n(-c4ccccc4)nc3c2=O)c(OC)c1 the results were HCV inhibitor inconclusive, Shiga inhibitor -7, AMA1-RON2 inh 0%, Cycloheximide cs 1, Pf growth 96h -11% and Pf growth 48h inconclusive.
`CS(=O)(=O)N(CC(=O)Nc1ccccc1Sc1ccccc1)c1cccc(Br)c1` gave HCV inhibitor inconclusive, Shiga inhibitor -5, AMA1-RON2 inh -1%, Cycloheximide cs -3, Pf growth 96h inconclusive and Pf growth 48h 13µM*.
`CC(C)n1nc(C(=O)NNC(=O)c2ccc(OC(F)F)cc2)c2ccccc2c1=O` gave HCV inhibitor inconclusive, AMA1-RON2 inh 88%, Pf growth 96h inconclusive and Pf growth 48h inconclusive.
N=c1c(C(=O)NCCc2ccccc2)cc2c(=O)n3ccccc3nc2n1CC1CCCO1 (stereo not drawn) was read as HCV inhibitor inconclusive, Shiga inhibitor -11, AMA1-RON2 inh 6%, Cycloheximide cs -5, Pf growth 96h inconclusive and Pf growth 48h 2.1µM*.
CCCCCC(=O)Nc1nc(C)c(-c2csc(Nc3cc(Cl)ccc3OC)n2)s1 was read as HCV inhibitor inconclusive, Shiga inhibitor -12, AMA1-RON2 inh 48%, Cycloheximide cs 16, Pf growth 96h 3.7µM* and Pf growth 48h 7.4µM*.
Screening COc1cc(/C=C/c2nc3ccccc3c(=O)[nH]2)cc(Cl)c1O returned HCV inhibitor 6%, Shiga inhibitor 25, AMA1-RON2 inh -12%, Cycloheximide cs -3, Pf growth 96h inconclusive and Pf growth 48h -3%.
`Cc1cccc(C)c1NC(=O)C(C1CC1)n1c(-c2ccc(C(F)(F)F)cc2)nc2ccccc21` (stereo not drawn) gave AMA1-RON2 inh 4%.
Screening Nn1c(SCC(=O)Nc2ccc3c(c2)OCCO3)nnc1-c1ccncc1 returned HCV inhibitor 13%, Shiga inhibitor -1, AMA1-RON2 inh -3%, Cycloheximide cs -2, Pf growth 96h 27% and Pf growth 48h 23%.
OCCOc1ccc(CN2CCN(CCCc3ccccc3)C(CCO)C2)cc1 (stereo not drawn) was read as HCV inhibitor 9%, Shiga inhibitor 7, AMA1-RON2 inh 6%, Cycloheximide cs -3, Pf growth 96h 19% and Pf growth 48h -10%.
For FC(F)(F)c1nc2cc3nc4ccccc4[nH]c3cc2n1 the results were HCV inhibitor 4%, Shiga inhibitor 69*, AMA1-RON2 inh 7%, Cycloheximide cs 39*, Pf growth 96h 73% and Pf growth 48h 17%.
`COc1cc2c(cc1OC)CN(C(=O)c1cc(S(=O)(=O)N3CCOCC3)c(Cl)cc1Cl)CC2` gave HCV inhibitor 25µM*, Shiga inhibitor -2, AMA1-RON2 inh -3%, Cycloheximide cs 3, Pf growth 96h 5.2µM* and Pf growth 48h inconclusive.
For CCOc1ccc(S(=O)(=O)N2CCN(C(=O)CCOc3ccccc3C)CC2)cc1 the results were HCV inhibitor inconclusive, AMA1-RON2 inh 3%, Pf growth 96h inconclusive and Pf growth 48h 10µM*.
CCN(C(=O)CCS(=O)(=O)c1cccc2nonc12)c1ccc(C)c(C)c1 was read as HCV inhibitor 9%, Shiga inhibitor -5, AMA1-RON2 inh 0%, Cycloheximide cs -3, Pf growth 96h inconclusive and Pf growth 48h -16%.
`CC(C)(C)c1ccc(C(=O)Nc2cccc([N+](=O)[O-])c2)cc1` gave HCV inhibitor inconclusive, Shiga inhibitor 96*, AMA1-RON2 inh -2%, Cycloheximide cs 86*, Pf growth 96h inconclusive and Pf growth 48h -57%.
`O=C(COC(=O)c1ccccc1C(=O)c1ccccc1)Nc1ccc(SC(F)F)cc1` gave HCV inhibitor -27%, Shiga inhibitor -2, AMA1-RON2 inh 0%[11.6 µM], Cycloheximide cs 20*, Pf growth 96h 43% and Pf growth 48h 18%.
`Cc1cc(Cl)ccc1OCC(=O)OCC(=O)N1CCC(C(N)=O)CC1` gave HCV inhibitor 9%, AMA1-RON2 inh 0%, Pf growth 96h -1% and Pf growth 48h -21%.
Screening COc1ccc(NC(=O)NCc2cccnc2)cc1 returned HCV inhibitor -2%, Shiga inhibitor -11, AMA1-RON2 inh 5%, Cycloheximide cs 8, Pf growth 96h inconclusive and Pf growth 48h 13%.
CN1CCN(CCCNC(=O)c2cn(C)c3ccc(S(=O)(=O)N(C)C)cc3c2=O)CC1 was read as HCV inhibitor 14%, Shiga inhibitor 2, AMA1-RON2 inh -3%, Cycloheximide cs -1 and Pf growth 96h inconclusive.
`O=C(NCc1cccs1)c1ccc2ccccc2n1` gave HCV inhibitor -7%, Shiga inhibitor 73, AMA1-RON2 inh 4%, Cycloheximide cs 32*, Pf growth 96h 14% and Pf growth 48h 29%.
`COc1cc(OC)cc(-c2nnc(NC(=O)c3ccc4c(c3)OCCO4)o2)c1` gave HCV inhibitor 2%, Shiga inhibitor -3, AMA1-RON2 inh 116%, Cycloheximide cs 13, Pf growth 96h inconclusive and Pf growth 48h 12%.
COc1ccc(-c2nc(=S)[nH][nH]2)cc1 was read as HCV inhibitor -3%, Shiga inhibitor 108*, AMA1-RON2 inh 12%, Cycloheximide cs 13*, Pf growth 96h inconclusive and Pf growth 48h 89%.
Screening Cc1cc(C)c2sc(N(CCN(C)C)C(=O)CCS(=O)(=O)c3ccccc3)nc2c1 returned HCV inhibitor 7%, Shiga inhibitor 33, AMA1-RON2 inh -18%, Cycloheximide cs 1, Pf growth 96h inconclusive and Pf growth 48h inconclusive.
CCC/C=C/c1ccc(CN2C(CC(C)C)C(=O)N(Cc3cn(CC4CCCCC4)nn3)CCS2(=O)=O)cc1 (stereo not drawn) was read as AMA1-RON2 inh 1%.
